The structures appear in SMILES notation. The panel holds about 83,000 compounds, 20% with a hit somewhere; the sample as a whole holds those more often.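 Interpretation: 100, growth as untreated; towards 0, rising growth inhibition; 0, no net growth; 0 to -100, cell death. Compounds scoring below 10 were considered active.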 Values without a mark were called inactive. Active and inactive are the calls of the source.

Among the test systems are T-47D breast; BT-549 breast; MDA-MB-435 melanoma; SW-620 colon; MCF7 breast; HCT-116 colon; KM12 colon; HCC-2998 colon.
Experiment in all cases: NCI-60 one-dose screen, 48 h (100 = growth as untreated, 0 = no growth, -100 = all killed)
Common to all, as to settings: 10 µM unless noted

For `C=C1C(=O)O[C@H]2[C@H]1CC/C(COC(=O)NCc1ccc(OC)c(OC)c1)=C\CC[C@@]1(C)O[C@@H]21`, the growth in the assay with T-47D breast was 30.2%; in the assay on BT-549 breast, 75.2%; with MDA-MB-435 melanoma, 54.8%; in the assay with SW-620 colon, 14.1%; in the assay with MCF7 breast it was 34.5%; with HCT-116 colon, 7.17% (active). In addition, the growth in the assay on KM12 colon was 90.9%.
For `O=C(COc1ccc(/C=C2\COc3ccccc3C2=O)cc1)Nc1nccs1`, the growth with T-47D breast was 90%; in the assay on BT-549 breast, 2.68% (active); with MDA-MB-435 melanoma, 105%; in the assay on SW-620 colon, 69.1%; with MCF7 breast, 15%; in the assay on HCT-116 colon, 38.1%. Besides, the growth in the assay with HCC-2998 colon is 168%; with KM12 colon it was 43.3%.
`CN(C)S(=O)(=O)c1ccc(S(=O)(=O)Nc2cccc(Cl)c2N2CCCCC2)cc1`: the growth is 67.4% with T-47D breast; 88.4% with BT-549 breast; 92.3% with MDA-MB-435 melanoma; 97.1% with SW-620 colon; 84.1% with MCF7 breast; 61.6% in the assay on HCT-116 colon. Also, the growth in the assay on HCC-2998 colon and in the assay on KM12 colon was 94.5% throughout.
Regarding `COc1ccc(NC(=O)c2ccc(/C=C/C(=O)c3ncc[nH]3)cc2)cc1`, the growth is 68.5% with T-47D breast; 78.8% in the assay with BT-549 breast; 67.1% in the assay with MDA-MB-435 melanoma; 34.5% with SW-620 colon; 25.1% with MCF7 breast; 71.5% with HCT-116 colon. In addition, the growth was 83.9% in the assay on HCC-2998 colon and 27.5% with KM12 colon.
Regarding `O=C1CC[C@H](c2ccc(O)c3c2C(=O)[C@@H]2O[C@@H]2C3=O)c2cccc(O)c21`, the growth with T-47D breast was -26.1% (active); with BT-549 breast, 86.8%; in the assay with MDA-MB-435 melanoma, 47.3%; in the assay with SW-620 colon, -41.3% (active); in the assay on MCF7 breast, -31.5% (active); in the assay on HCT-116 colon, 5.4% (active). Further, the results for the growth in the assay with HCC-2998 colon and with KM12 colon were 101% and 85.1%, respectively.
As for `Cn1ccnc1C(=O)/C=C/c1ccc(CC(=O)Nc2ccccc2)cc1`, the growth with T-47D breast was 15.2%; in the assay with BT-549 breast, 22.4%; in the assay with MDA-MB-435 melanoma, 13.5%; in the assay with SW-620 colon, 2.2% (active); in the assay with MCF7 breast it was 12%; in the assay on HCT-116 colon it was 18.2%. Besides, the results for the growth in the assay with HCC-2998 colon and in the assay on KM12 colon were 29% and 3.7% (active), respectively.
Turning to `C=C(C)C(=O)Nc1ccc(NC(C)C)cc1`, the growth in the assay with T-47D breast was 100%; in the assay on BT-549 breast, 156%; with MDA-MB-435 melanoma it was 117%; in the assay with SW-620 colon it was 105%; with MCF7 breast it was 146%; with HCT-116 colon it was 105%. Further, the growth in the assay with KM12 colon was 109%.
For `Clc1ccc2c(NCCCCNc3nc(N4CCOCC4)nc4ccccc34)ccnc2c1`, the growth was 8.21% (active) with T-47D breast; 107% with BT-549 breast; 14.1% in the assay with MDA-MB-435 melanoma; 14.9% in the assay with SW-620 colon; 33.3% in the assay with MCF7 breast; -7.74% (active) with HCT-116 colon. In addition, the growth is 58.3% in the assay on HCC-2998 colon and 33.4% with KM12 colon.
Take `COc1ccccc1NS(=O)(=O)c1ccc2oc(SC(C)C)nc2c1`: the growth with T-47D breast was 67.2%; in the assay on BT-549 breast, 87.6%; with MDA-MB-435 melanoma it was 88.2%; in the assay on SW-620 colon, 102%; in the assay with MCF7 breast it was 82.3%; in the assay with HCT-116 colon, 63.4%. For the same molecule, the growth is 26% in the assay on HCC-2998 colon and 98.7% with KM12 colon.
`Clc1ccc2c(NCCCNc3nc(-n4ccnc4)nc4ccccc34)ccnc2c1`: the growth is 70.3% with T-47D breast; 82.8% with BT-549 breast; 92.6% in the assay on MDA-MB-435 melanoma; 89.8% in the assay on SW-620 colon; 76.5% in the assay on MCF7 breast; 88.3% in the assay on HCT-116 colon. The figures for the growth in the assay with HCC-2998 colon and with KM12 colon were 106% and 88.5%, respectively.
Turning to `C=C(C)[C@@H]1CC[C@]2(C(=O)OC)CC[C@]3(C)[C@H](CC[C@@H]4[C@@]5(C)C/C(=C/c6cccc(I)c6)C(=O)C(C)(C)[C@@H]5CC[C@]43C)[C@@H]12`, the growth in the assay on T-47D breast was 93.6%; in the assay on BT-549 breast, 101%; in the assay on MDA-MB-435 melanoma, 96.6%; in the assay with SW-620 colon, 101%; in the assay with MCF7 breast it was 89.2%; in the assay on HCT-116 colon, 95.4%. The growth is 99.7% in the assay with HCC-2998 colon and 101% in the assay on KM12 colon.
With `CCCOc1cc2ccccc2cc1C(=O)Nc1nc(NC)c2c(ccc3nccc32)[nH]1`, the growth is -52.5% (active) in the assay with T-47D breast; -27.4% (active) in the assay with BT-549 breast; -89.2% (active) in the assay on MDA-MB-435 melanoma; -75% (active) in the assay on SW-620 colon; -61.9% (active) in the assay on MCF7 breast; -72.3% (active) with HCT-116 colon. In addition, the growth in the assay with HCC-2998 colon was -70.5% (active); in the assay on KM12 colon it was -72.2% (active).
With `CCN(CC)c1ccc2c(c1)Oc1nc(N)c(C#N)c(N)c1C2Sc1ccc(SC)cc1` (stereo not given), the growth in the assay on T-47D breast was -4.08% (active); with BT-549 breast, -80.4% (active); with MDA-MB-435 melanoma it was -25.7% (active); with SW-620 colon, -70.7% (active); with MCF7 breast, -0.904% (active); in the assay on HCT-116 colon it was -27.5% (active). Moreover, the growth in the assay on HCC-2998 colon was -72.2% (active); with KM12 colon, -74.5% (active).
`COc1ccc(-n2nc(C)c3c(Nc4ccc(NC(=O)Nc5cccc(C(F)(F)F)c5)cc4)ncnc32)cc1`: the growth in the assay on T-47D breast is -13.9% (active); with BT-549 breast, 25.2%; in the assay with MDA-MB-435 melanoma, 6.96% (active); with SW-620 colon, 12.4%; in the assay with MCF7 breast it was 2.15% (active); in the assay with HCT-116 colon it was 1.52% (active). In addition, the growth in the assay with HCC-2998 colon is 14.1%; with KM12 colon, 2.78% (active).

Values taken from PubChem BioAssay (NCI).
